{"source": "PubChem BioAssay AID2069", "about": "(Sanford-Burnham Center for Chemical Genomics, 2009)", "note": "Screen size: about 1,200 compounds; about 210 (18%) were called active. No stated cut-off is given here; in the data, active means inhibition above about 30%; inactive means the rest. Not all results are given here."}
{"assay": "HTRF signal interference by compounds, confirmation, artefact control for SUMOylation inhibitor project, biochemical, uHTS (AID 2069)", "details": "HTRF interference counterscreen, fluorescence, at 35 µM, stronger effect = higher value"}
{"smiles": "CC(=O)Nc1ccc(S(=O)(=O)Nc2cccn(Cc3ccc(C)cc3)c2=O)cc1", "inhibition": "1.85% (inactive)"}
{"smiles": "Cc1ccc(NC(=O)Cn2c(O)c(N=NC(=O)c3cc4ccccc4cc3O)c3ccccc32)cc1", "inhibition": "8.55% (inactive)"}
{"smiles": "CCN(CC)CCOC(=O)c1ccc(N/C=C(/C#N)c2nc(-c3ccc(OC)c(OC)c3)cs2)cc1", "inhibition": "6.75% (inactive)"}
{"smiles": "O=c1c(-c2c(O)cc(O)c3c(=O)cc(-c4ccc(O)cc4)oc23)c(-c2ccc(O)cc2)oc2cc(O)cc(O)c12", "inhibition": "35.6% (active)"}
{"smiles": "Cc1ccc(NC(=O)CN2C(=O)S/C(=C/c3ccc(O)c([N+](=O)[O-])c3)C2=O)cc1C", "inhibition": "-1.6% (inactive)"}
{"smiles": "C=CCNc1nc(NCc2ccccc2)c(C#N)c2c1CN(C)CC2", "inhibition": "18.9% (inactive)"}
{"smiles": "COc1ccccc1NC(=O)c1sc2nc(-c3ccco3)ccc2c1N", "inhibition": "26.8% (inactive)"}
{"smiles": "CCOC(=O)c1c(-c2ccccc2)oc2ccc(OC(C)C(=O)O)cc12", "note": "(stereo unspecified)", "inhibition": "58.6% (active)"}
{"smiles": "O=[N+]([O-])c1ccc(-c2ccc(C=Nc3cccc4ccccc34)o2)cc1", "inhibition": "11.9% (inactive)"}
{"smiles": "COc1ccc(C)c2sc(NC(=O)c3cccc(N4C(=O)CCC4=O)c3)nc12", "inhibition": "21% (inactive)"}
{"smiles": "CCOc1ccc(/C=N/NC(=O)c2cc(-c3ccco3)nc3ccccc23)cc1", "inhibition": "15.3% (inactive)"}
{"smiles": "Cc1ccc(Cn2cccc(NS(C)(=O)=O)c2=O)cc1", "inhibition": "-3.15% (inactive)"}
{"smiles": "COc1ccc(C2=NN(C(=O)c3cccs3)C(c3ccccc3O)C2)cc1", "note": "(stereo unspecified)", "inhibition": "8.65% (inactive)"}
{"smiles": "S=c1[nH]nc(-c2ccncc2)n1/N=C/c1ccccc1Cl", "inhibition": "-1.75% (inactive)"}
{"smiles": "COCCn1c(N)c(C(=O)NCc2cccs2)c2nc3ccccc3nc21", "inhibition": "28.6% (inactive)"}
{"smiles": "Cc1[nH][nH]c(=O)c1C(c1ccc(-c2ccccc2C(=O)O)o1)c1c(C)[nH][nH]c1=O", "inhibition": "9.65% (inactive)"}
{"smiles": "O=C1C=C(NCc2ccccc2)c2ccccc2C1=O", "inhibition": "-1.95% (inactive)"}
{"smiles": "COC(=O)c1cc(O)cc(OC)c1Oc1cc(C)cc(O)c1C(=O)O", "inhibition": "11% (inactive)"}
{"smiles": "O=C(O)/C=C\\c1cn(-c2ccccc2)nc1-c1cc2ccccc2o1", "inhibition": "48.1% (active)"}
{"smiles": "NC(=O)c1ccc(N=C2C(=O)Nc3ccc([N+](=O)[O-])cc32)cc1", "inhibition": "-4.65% (inactive)"}
{"smiles": "Oc1ccc(C=Nc2cccc3ccccc23)c(O)c1", "inhibition": "0.55% (inactive)"}
{"smiles": "Cc1ccc(NC2=CC(=O)CC(c3ccco3)C2)c(N)c1", "note": "(stereo unspecified)", "inhibition": "1% (inactive)"}
{"smiles": "CCOc1ccc(S(=O)(=O)N2CCCC(C(=O)NCc3ccco3)C2)cc1", "note": "(stereo unspecified)", "inhibition": "-1.5% (inactive)"}
{"smiles": "COc1cccc(/C=N\\NC(=O)C2=NNC(=O)C2C)c1O", "note": "(stereo unspecified)", "inhibition": "24.4% (inactive)"}
{"smiles": "Cn1c(C(=O)N2CCN(C(=O)c3ccco3)CC2)cc2c(=O)n3ccccc3nc21", "inhibition": "57.9% (active)"}
{"smiles": "COc1ccc(/C=N/Nc2cc(N3CCCC3)nc(N3CCCC3)n2)cc1", "inhibition": "27.9% (inactive)"}
